Bioassay records from PubChem BioAssay.
This is a sample that favours compounds with a hit; in the whole collection about 2.9% have one here.
Pol kappa inh: blocks human DNA polymerase kappa activity; Q9UBT6; purified Pol kappa, fluorescent DNA synthesis assay, 10 min; Potency, µM (top dose mostly 107 µM), for inactives: at the highest dose activity, negative = inhibition, usual class: inhibitors; 0.53% of 400,000 active; AID 588579; further: potency means the concentration at half of the fitted maximal effect; on the % scale 0 is the no-effect control and ±100 the full control effect
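Activity was followed as the change in fluorescence between reads at 0 and 10 min after starting the reaction with 50 nM substrate. Beforehand, 10 nM polymerase had been preincubated with compound for 15 min at room temperature.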
Pol iota inh: DNA polymerase iota (human) inhibition | 1% of 390,000 active | Pol iota fluorescent replication assay, 10 min | AID 588590 | Potency, µM (highest dose often 115 µM), for the others: at the highest dose activity, negative = inhibition, most hits filed as inhibitors | Q9UNA4; further: potency means the concentration at half of the fitted maximal effect
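Pol iota at 10 nM preincubated 15 min with compounds at room temperature; reaction started with fluorescent substrate, 50 nM final. Fluorescence read kinetically at 0 and 10 min; buffer-only wells as negative control.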
Pol beta inh: inhibitors of human DNA polymerase beta; P06746; Pol beta primer extension/strand displacement, fluorescence kinetic; Potency, µM (series often up to 114 µM), without a hit: at the highest dose activity change, negative = inhibition, hits mostly inhibitors; 1.3% of 340,000 active; further: potency means the concentration at half of the fitted maximal effect; on the % scale 0 is the no-effect control and ±100 the full control effect
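Human Pol beta at 10 nM; strand-displacement substrate 50 nM final. Compound exposure 15 min at room temperature before start, reaction 10 min at room temperature.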
Pol eta inh: blocks human DNA polymerase eta activity; Q9Y253; recombinant Pol eta, fluorescent DNA replication assay; Potency, µM (titrated, usually from 114 µM), without a hit: at the top dose activity change, negative = inhibition, hits mostly inhibitors; 1.2% of 390,000 active; AID 588591; further: potency means the concentration at half of the fitted maximal effect; on the % scale 0 is the no-effect control and ±100 the full control effect
Target sequence (Q9Y253 whole entry, looked up): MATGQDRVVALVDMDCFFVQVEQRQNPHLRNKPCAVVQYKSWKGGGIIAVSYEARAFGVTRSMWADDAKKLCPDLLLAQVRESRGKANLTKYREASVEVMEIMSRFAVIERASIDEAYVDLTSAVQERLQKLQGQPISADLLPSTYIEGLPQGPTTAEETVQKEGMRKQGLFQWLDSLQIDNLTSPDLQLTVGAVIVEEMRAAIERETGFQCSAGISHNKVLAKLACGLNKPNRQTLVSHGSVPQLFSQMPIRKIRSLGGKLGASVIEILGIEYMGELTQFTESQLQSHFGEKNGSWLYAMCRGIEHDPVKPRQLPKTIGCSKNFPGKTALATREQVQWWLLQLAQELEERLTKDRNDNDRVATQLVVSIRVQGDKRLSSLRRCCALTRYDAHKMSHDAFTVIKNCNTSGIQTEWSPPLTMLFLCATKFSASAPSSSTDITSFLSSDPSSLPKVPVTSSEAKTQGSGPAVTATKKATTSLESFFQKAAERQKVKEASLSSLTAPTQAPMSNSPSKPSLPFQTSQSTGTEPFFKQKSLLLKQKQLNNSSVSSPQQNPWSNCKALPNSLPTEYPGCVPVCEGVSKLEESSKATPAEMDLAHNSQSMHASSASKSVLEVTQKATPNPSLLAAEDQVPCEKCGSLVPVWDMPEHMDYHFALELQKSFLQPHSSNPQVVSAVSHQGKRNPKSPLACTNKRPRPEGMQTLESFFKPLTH
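Fluorescent replication assay: 50 nM final substrate added after a 15 min room-temperature compound preincubation with 10 nM enzyme. Signal taken at 0 min and again at 10 min.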
PI5P4Ka inh: blocks human PI5P4K alpha kinase activity; P48426; PI5P4Kalpha enzyme, ADP-Glo luminescence, 60 min; stronger effect = lower value; max response, %; 1.2% of 330,000 active; AID 652105; active means max response of -50% or lower; inconclusive means between -30% and -50%; inactive means -30% or higher; further: value at the top dose of about 77 µM; on the % scale 0 is the no-effect control and ±100 the full control effect
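Controls without substrate or without enzyme flank wells where PI5P4Kalpha converts substrate using 5 microM ATP (final). Incubation lasts 60 minutes at room temperature; ADP formed is read by ADP-Glo luminescence.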
12-LOX inh: blocks human arachidonate 12S-lipoxygenase; P18054; purified 12hLO, xylenol orange hydroperoxide absorbance; Potency, µM (titrated, usually from 108 µM), for the others: at the top dose activity change, negative = inhibition, most hits filed as inhibitors; 1.1% of 580,000 active; AID 1671190; further: potency means the concentration at half of the fitted maximal effect; on the % scale 0 is the no-effect control and ±100 the full control effect
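Purified human 12hLO at 150 nM in 25 mM Hepes, 0.01% Triton X-100, pH 7.0, preincubated 15 min at room temperature with compound. Reaction started with 40 uM arachidonic acid, 30 min at room temperature. Hydroperoxide measured by Fe-xylenol orange, 573/405 nm absorbance ratio.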
Active calls of the source: *; ? = inconclusive; nt = no result given; ! = not confirmed by another sample; [ ] = dose if it differs, or a comment. Unless noted, the call rests on the fitted dose curve; in most records, active means well fitted inhibition curve with a large enough effect; inconclusive means small, poorly fitted or top-dose-only effect, or another doubt; inactive means no such curve, though single readings can be large or run the other way.

SMILES | Pol kappa inh | Pol iota inh | Pol beta inh | Pol eta inh | PI5P4Ka inh | 12-LOX inh
C[N+]1(CC(=O)OC2CCCCCCCCCCC2)CCCC1 | -5.2% | 130.8% | -9.3% | ? | 13.3 | 44.7µM*
Cc1ccc(N/N=C/c2ccc(Cl)c(Cl)c2)cc1 | nt | nt | nt | nt | nt | 15.8µM*
O=C(NCCc1cccc2ccccc12)c1ccc2ccccc2n1 | nt | nt | nt | nt | nt | 19.7%
Cc1ccc2oc(C(=O)NCC(c3cccs3)N3CCCCCC3)cc(=O)c2c1 (configuration not stated) | nt | nt | nt | nt | nt | 14.6%
Cc1ccccc1NC(=O)C1=Cc2sc3c(c2CS1)CCCC3 | nt | nt | nt | nt | nt | 20µM*
CCOC(=O)C1=C(C)OC(N)=C(C#N)C1c1ccc(C(F)(F)F)cc1 (configuration not stated) | nt | nt | nt | nt | nt | 15.8µM*
O=C(O)CN1C(=O)/C(=C\c2cccc(OCc3ccccc3)c2)SC1=S | -17.1% | -27.7% | -0.6% | -16.5% | -0.6 | ?
Cc1nc(-n2nc(C)c(Cl)c2C)sc1C(=O)N1CCCCCC1 | nt | nt | nt | nt | nt | -7.9%
S=c1[nH]c2ccccc2n2c(=S)[nH]nc12 | -12.7% | ? | 4.6% | -2.9% | -29.4 | ?
CCS(=O)(=O)c1cccc(C(=O)Nc2ccc(-c3nc4ccccc4s3)c(O)c2)c1 | -4.6%[60.1 µM] | ? | 20µM* | ? | nt | ?
CCOc1cccc2cc(C(=O)NCCOC)c(=O)oc12 | nt | nt | nt | nt | nt | 50.4%
CCN(CC(=O)Nc1c(F)cccc1F)C(=O)c1ccc(C(=O)c2ccccc2)cc1 | -15.9% | 9.5% | nt | 1.1% | 3.0 | -20.9%
Cc1cc(OC(C)C(=O)NCC2CCC(C(=O)O)CC2)c2c(C)c(Cc3ccccc3)c(=O)oc2c1 (configuration not stated) | -13.9% | 79.4µM* | -36.2% | ? | -6.6 | -23.5%
CC(C)n1cc(/C=C2/NC(=O)NC2=O)c2ccccc21 | 2.4% | -19.0% | 29.2% | -13.1% | -17.9 | ?
CCC(=O)N(C)/C=C1\Sc2ccccc2C1=O | -5.4% | 9.3% | 9.4% | -13.6% | 3.0 | ?
CCCOc1ccc(/C=c2\sc3nc(-c4ccco4)nn3c2=O)cc1OCC | ? | 22.4µM* | ? | ? | ? | ?
c1ccc2c(NCCc3c[nH]c4ccccc34)c3ccccc3nc2c1 | -3.4% | ? | 12.6µM* | ? | -8.3 | 0.0%
Cc1c(CC(=O)NCCN2CCOCC2)c(=O)oc2c(C)c(O)ccc12 | nt | nt | nt | nt | nt | -17.8%
Cc1cccnc1NC(=S)Nc1ccc(Br)cc1Cl | -7.7% | 3.9% | -0.4% | -12.0% | 0.1 | 11.2µM*
O=C(COC(=O)c1ccccc1NCCO)Nc1cccc(S(=O)(=O)NC2=NCCCCC2)c1 | ? | 39.8µM* | nt | ? | -17.7 | -0.6%
O=C(N/N=C/c1cc(Br)c(Br)o1)C(O)c1ccccc1 (configuration not stated) | -39.2% | ? | 22.4µM* | 50.1µM* | -13.9 | -16.0%
C/C(=N/Nc1ccccc1)c1ccc(Cl)s1 | nt | nt | nt | nt | nt | 5.01µM*
Cc1cc(N=Nc2ccc(C)c(N=Nc3cc(C)c(N)cc3N)c2)c(N)cc1N | 50.1µM* | ? | ? | -8.8% | -27.9 | -14.5%
O[C@H]1C[C@H](c2ccc(Cl)cc2)N(Cc2cccs2)C[C@@H]1n1cc(-c2ccc(F)cc2)nn1 | nt | nt | nt | -29.1% | 17.9 | 35.5µM*
O=C(c1ccco1)N1CCN(CCOCCOc2cccc3ccccc23)CC1 | -4.5% | 30.7% | 7.2% | -8.0% | nt | ?
SMILES | Pol kappa inh | Pol iota inh | Pol beta inh | Pol eta inh | PI5P4Ka inh | 12-LOX inh
Cc1cc(C(=O)OCC(=O)NC(=O)NC(C)C)c2ccccc2n1 | nt | nt | nt | nt | nt | -2.1%
O=C1CN(C(=O)c2cc(-c3cccnc3)nc3ccccc23)CCN1 | nt | nt | nt | nt | nt | 4.5%
Cc1nc2c(C(=O)NCCc3ccccc3)c[nH]n2c(=O)c1Cl | -5.4% | 23.0% | 33.6% | -10.7% | nt | ?
N#C/C(=C/c1ccc(N2CCOCC2)o1)c1ccc(Cl)cc1 | -9.0% | ? | 15.1% | 1.3% | nt | 7.94µM*
C=CC[C@H]1CC=C[C@H](CC=C)[N+]1(C)C | nt | nt | nt | nt | nt | 7.08µM*!
COC(=O)c1ccc(NC(=O)CSc2nnc(COc3ccc4c(c3)CCCC4)o2)cc1 | -7.6% | -2.9% | 31.8% | -3.4% | nt | 15.6%
CCOC(=O)C1=C(C)N=c2s/c(=C\c3ccc(OCC(=O)O)cc3)c(=O)n2C1c1ccccc1OC (configuration not stated) | -6.1% | 16.6% | 12.5% | 39.8µM* | -9.7 | 17.8%
